From PubChem
S1P4 antag: antagonists of human S1P4 receptor. inhibition, % at 4.98 µM. O95977. S1P4-expressing cells, antagonist mode, reporter read-out. 220,000 compounds, 0.26% hits. AID 1510; in the data active = inhibition above about 29%;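 note: 0% = wells stimulated with agonist and 100% = vehicle wells without agonist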
HSF1 inh: HSF1 inhibition | NIH3T3-HGL HSE-luciferase, MG132-induced, luminescence 8 h; active compounds read low | activity change, negative = inhibition, % at 7.5 µM (by protocol) | 300,000 compounds, 0.77% hits | AID 2098;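 active = more than half of replicate wells show activity change below -50%, luminescence cut by over half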;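 note: luciferase reports HSF-1 transcriptional activity via heat shock element; 0% = median of DMSO wells and -100% = zero luminescence signal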
S1P3 antagonist: S1P3 (human) receptor antagonism. inhibition, % at 4.98 µM. 170,000 compounds, 0.27% hits. Q99500. CHO S1P3 NFAT-BLA reporter, FRET fluorescence, antagonist mode;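 active = inhibition above the plate cutoff, the mean inhibition of test wells on that plate plus 3 SD, cut at about 28% in these data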;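 note: cells challenged with S1P at its EC80 of 0.8 µM; blue over green emission ratio from cleaved BLA substrate after 4 h stimulation; 0% = S1P-stimulated wells and 100% = unstimulated DMSO-only wells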
Target sequence (Q99500 whole entry, looked up): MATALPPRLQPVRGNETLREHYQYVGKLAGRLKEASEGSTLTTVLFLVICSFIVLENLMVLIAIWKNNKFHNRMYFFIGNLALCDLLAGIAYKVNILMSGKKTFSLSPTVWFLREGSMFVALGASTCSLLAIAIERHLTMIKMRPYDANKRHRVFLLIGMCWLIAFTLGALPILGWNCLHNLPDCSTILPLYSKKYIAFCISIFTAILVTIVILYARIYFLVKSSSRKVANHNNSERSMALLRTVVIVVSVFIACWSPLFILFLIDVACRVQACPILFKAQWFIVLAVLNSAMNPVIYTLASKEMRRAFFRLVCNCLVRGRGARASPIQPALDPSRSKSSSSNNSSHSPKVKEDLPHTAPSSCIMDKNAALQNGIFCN
HSF-1 act: increases HSF-1 driven luciferase reporter signal | NIH3T3-HGL HSF-1 luciferase reporter, MG132, 8 h; 100% = twice DMSO control signal | activation, % at 9 µM | 300,000 compounds, 1.7% hits | AID 504408;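 active = mean replicate activation of at least 50% with a set share of replicates each reaching 50%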;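 note: 0% = median of the neutral control wells and 100% = twice that signal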
Hsp70 activator: transcriptional activators of Hsp70; HeLa Hsp70 promoter luciferase reporter, luminescence; scaled: vehicle 0, proteasome-inhibitor control 100%; 200,000 compounds, 0.04% hits; activation, % at 10 µM;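 active = activation above the mean across all tested compounds plus 3 SD, cutoff set per campaign, cut at about 5.5% in these data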;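 note: 100% = MG132 at 30 µM as the positive control and 0% = DMSO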
S1P4 ag: activates the human S1P4 receptor. 220,000 compounds, 0.35% hits. S1P4-expressing cell line, agonist reporter assay. AID 1509. O95977. activation, % at 4.98 µM; in the data active = activation above about 11%;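 note: 0% = DMSO vehicle and 100% = reference agonist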
The depositor's hits bear a star; nt = no result shown. An excerpt weighted towards active compounds, which were near 2.9% of everything screened.

SMILES	S1P4 antag	HSF1 inh	S1P3 antagonist	HSF-1 act	Hsp70 activator	S1P4 ag
COC(=O)C(NNc1ccccc1C)(NC(=O)c1ccc(F)cc1)C(F)(F)F (stereo not given)	-24.7	36.4	nt	80.5*	-0.1	0.5
COc1ccccc1C(=O)Nc1ccc(S(=O)(=O)N2CCCCC2)cc1	nt	-13.0	nt	-21.3	nt	nt
c1ccc2oc(SCc3nc4ccccc4s3)nc2c1	-3.4	34.3	14.0	67.0*	-0.1	0.4
Oc1ccc2ccccc2c1C=NNc1ccccn1	nt	69.8*	nt	69.8*	nt	nt
CCOc1ccc(Br)cc1CNc1ccc2c(c1)OCCO2	-21.7	-56.4*	-14.2	-62.5	-0.2	0.2
CCOC(=O)[C@@H]1[C@H]2COc3ccccc3[C@@H]2N2C(=O)N(c3cccc(F)c3)C(=O)[C@]12C	nt	-2.9	nt	-15.4	nt	nt
CC1CCN(C(=O)CCCOc2cc(=O)n(C)c3ccccc23)CC1	-34.1	36.9	0.3	74.9*	-0.2	-1.7
COc1ccc(CN(C)CC(O)COC(c2ccc(OC)cc2)c2ccc(OC)cc2)cc1 (stereo not given)	nt	-2.9	nt	9.3	nt	nt
Nc1nc2nccc(-c3cccnc3)n2n1	-5.7	-5.0	-19.1	-6.8	0.5	-1.6
O=C(Nc1nc(-c2ccccc2)cs1)c1ccc(S(=O)(=O)N2CCc3ccccc32)cc1	8.3	-4.8	4.3	-16.6	-0.3	0.4
Cc1cc(C(=O)COC(=O)c2ccccc2NCCO)c(C)n1CC1CCCO1 (stereo not given)	nt	-48.2	nt	-49.9	nt	nt
O=C(CCN1CCCCCC1)Nc1ccc(F)cc1	-4.6	2.6	0.1	-0.7	-0.1	1.0
CCC(=O)N1CCN(c2ccc(NC(=O)c3cc4ccccc4o3)cc2Cl)CC1	-28.3	-2.0	0.3	-3.9	-0.2	0.8
CCOC(=O)c1cn(-c2c(Cl)cccc2Cl)c2cc(Cl)c([N+](=O)[O-])cc2c1=O	17.9	56.3	-7.0	103.7*	0.4	1.2
CCOC(=O)Cn1c(COc2ccccc2OC)[n+](C)c2ccccc21	nt	-83.7*	nt	-85.2	nt	nt
CC1CCCCC1NC(=O)Cc1ccc(S(=O)(=O)N2CCOCC2)s1 (stereo not given)	nt	-1.8	nt	-9.7	nt	nt
Cc1ccc(NC(=O)c2c(C(=O)Nc3ccccc3)sc3nc(C)cc(=O)n23)cc1	-3.5	-17.9	-12.4	-37.2	-0.2	-2.0
COc1cc(-n2nc(C)c3c2OC(N)=C(C#N)C3c2ccccc2)c(Cl)c(Br)c1O (stereo not given)	-1.3	52.5	0.8	78.2*	0.0	-1.6
C/C(=N\Nc1cc(Cl)nc(C)n1)c1ccc(C)cc1	-16.6	3.5	nt	4.9	-0.1	-0.1
Cc1nn(Cc2ccccc2Cl)c(C)c1NC(=O)CCCn1nc([N+](=O)[O-])c(Cl)c1C	-19.0	23.2	6.9	60.9*	-0.2	2.4
Cc1ccc(NC(=O)c2cc(NC(=O)c3ccccc3C(=O)O)ccc2N2CCCCC2)cc1	4.4	26.1	-19.7	59.7*	-0.4	1.8
CC(C)N1CCc2c(sc(NC(=O)c3ccc([N+](=O)[O-])o3)c2C(N)=O)C1	nt	64.5	nt	110.5*	nt	nt
CCCCCN(C(=O)CCC(=O)OC(C)C(=O)Nc1cccc(C#N)c1)c1c(N)n(CCCC)c(=O)[nH]c1=O (stereo not given)	nt	-9.8	nt	5.9	nt	nt
O=C(N/N=C/c1ccc2c(c1)OCO2)c1ccccn1	-23.4	1.3	nt	22.7	-0.4	-0.6
[O-]/[N+](=C\c1ccco1)c1ccc(Cl)cc1	nt	54.5	nt	98.8*	nt	nt
SMILES	S1P4 antag	HSF1 inh	S1P3 antagonist	HSF-1 act	Hsp70 activator	S1P4 ag
O=C(O)Cn1c2c(c3ccccc31)CSc1ccc(Cl)cc1-2	nt	192.2	nt	269.1*	nt	nt
COc1cc2c(cc1NC(=O)CSc1nc3ccc(C)cc3[nH]1)oc1ccccc12	2.6	47.9	7.8	73.8*	-0.4	0.6
O=C(NC12CC3CC(CC(C3)C1)C2)N1CCN(C(=O)C2CCCO2)CC1 (stereo not given)	5.9	-54.5*	-0.5	-63.6	-0.5	-0.8
Cc1nc2cc(NC(=O)c3cccc(S(C)(=O)=O)c3)ccc2o1	nt	-8.3	nt	-7.6	nt	nt
Cc1nnc(N/N=C/c2cc(C)n(-c3ccc(F)cc3)c2C)n1N	3.2	-96.0*	1.8	-96.5	-0.3	3.5
Cc1cc(/C=N/NC(N)=S)c(C)n1-c1ccc(Br)cc1	8.2	-5.2	3.5	-19.6	0.0	1.2
Cc1c(C(=O)c2no[n+]([O-])c2C(=O)c2cnn(C)c2C)cnn1C	-12.4	-94.3*	-11.1	-94.6	-0.4	1.6
c1ccc(Nc2nc(-c3ccccn3)cs2)cc1	-7.4	22.9	nt	40.5	0.5	0.4
O=C(Nc1ccc(N2CCN(C(=O)c3ccco3)CC2)c(Cl)c1)c1cc2ccccc2o1	8.5	-73.6*	23.0	-73.0	0.1	-0.7
O=C(c1cc(COc2ccc(F)cc2Cl)on1)N1CCN(c2cnccn2)CC1	nt	10.3	nt	8.8	nt	nt
COc1ccc(C(C)(C)C)cc1NC(=O)Nc1ccc2c(c1)OCO2	0.6	-34.3	59.4*	-39.5	-0.1	-2.2
CC1=CC(=NOC(=O)/C=C/c2ccccc2)C=C(C)C1=O	-15.0	6.9	nt	2.4	-0.1	2.4
CCO[C@H]1OC(C(=O)NCc2ccccc2)=C[C@@H](C2CC2)[C@@H]1CCCO	25.1	-7.2	-23.8	-14.3	-0.3	0.1
Cc1ccc(NC(=S)NC2CC3CCC(C2)N3Cc2ccco2)cc1C (stereo not given)	-0.5	-83.9*	nt	-87.4	0.3	0.9
Cc1cccc(Cc2nnc(CCC(=O)N(C)CCc3ccccc3)o2)c1	nt	39.8	nt	64.2*	nt	nt
O=C(O)c1cccc(-c2ccc(/C=N/Nc3ccc([N+](=O)[O-])cc3)o2)c1	20.1	-3.9	13.9	13.3	nt	-0.5
Brc1c(CSc2nc3ccccc3o2)nc2ncccn12	8.5	21.5	19.0	38.3	0.4	-0.3
Nc1nc2n(c1C(=O)c1ccccc1)CCC2	-0.4	-70.1*	5.6	-75.5	-0.5	-0.1
COc1ccc(CC(=O)NCC(=O)Nc2ccccc2Br)cc1	nt	9.8	nt	56.0*	nt	nt
COc1cc(/C=N/NC(=O)c2ccc(CSc3nncn3C)cc2)ccc1OCC(=O)N1CC(C)OC(C)C1 (stereo not given)	-1.4	-1.5	-9.0	-3.6	-0.5	-0.6
CCC(=O)OCc1c(C(F)(F)F)nn(C)c1Sc1ccc(F)cc1	-2.1	-8.3	nt	-6.2	0.0	11.0*
CC1=CC(=O)C=C(C)C1=NOC(=O)/C=C\c1ccccc1	-17.7	42.2	-3.7	64.8*	-0.4	1.9
Cc1ccc(/C=N/NC(=O)c2cccc(NC(=O)c3ccccc3Cl)c2)o1	nt	1.8	nt	4.7	nt	nt
COc1cc(/C=C2\CCCc3c2nc2ccccc2c3C(=O)O)cc(Br)c1O	nt	-2.0	nt	-1.2	nt	nt
Cc1cc(C)c2cc(CN(CC3CCCO3)S(=O)(=O)c3ccc4c(c3)OCCO4)c(=O)[nH]c2c1 (stereo not given)	3.5	27.9	-14.0	61.8*	-0.1	-0.3
NC(=O)CC(NC(=O)Cc1cccc2ccccc12)c1ccc(NCCCN2CCCC2=O)c([N+](=O)[O-])c1 (stereo not given)	nt	-3.0	nt	-16.2	nt	nt
O=C(NC(=O)N1CCN(c2ccc([N+](=O)[O-])cn2)CC1)c1c(Cl)cccc1Cl	1.9	-3.1	2.9	-5.4	nt	2.3
